Assay results taken from PubChem BioAssay (Tox21).
Inconclusive results are not listed. Entries that show only a call come without a potency. A number with no mark means an inactive call. Calls of active or inactive are those of the source. The call rests on the fitted dose curve; in most records, active means well fitted cell-killing curve with a large enough effect in the repeat runs; inconclusive means weak or mixed curves, or effect the other way; inactive means flat fitted curve, though single readings scatter.

Experiment: Nuclear factor erythroid 2-related factor 2/antioxidant responsive element (Nrf2/ARE) small molecule agonists: qHTS cell viability counter screen in human keratinocytes (AID 1919968); further: nearly all actives have a fitted effect of over 55% in size
Method in brief: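 In human HaCaT keratinocytes stably expressing an ARE-driven luciferase, compound exposure lasted 23 h at 37 C under 5% CO2. Viable cells are quantified with a protease-based fluorogenic reagent (CellTiter-Fluor) read 1 h after addition.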
Potency means the concentration at half of the fitted maximal effect.

SMILES	Potency	activity change, negative = cytotoxicity
NS(=O)(=O)c1cc2c(cc1Cl)CN(C1CCCCC1)C2=O	inactive	
CCOCCn1c(C2CCN(CCc3ccc(C(C)(C)C(=O)O)cc3)CC2)nc2ccccc21	inactive	
CCOC(=O)CC(=O)c1cc(F)c(Cl)nc1Cl	inactive	
COc1cc2c(N3CCN(C(=O)Nc4ccc(OC(C)C)cc4)CC3)ncnc2cc1OCCCN1CCCCC1	23.7 µM (active)	
CCN(CC)CCNc1ccc(CNC=O)c2sc3ccc(OC)cc3c(=O)c12	54.5 µM (active)	
C[C@H](CCC(=O)NCC(=O)O)[C@H]1CC[C@H]2[C@@H]3[C@H](O)C[C@@H]4C[C@H](O)CC[C@]4(C)[C@H]3C[C@H](O)[C@]12C	inactive	
CC(COc1ccccc1)NC(C)C(O)c1ccc(O)cc1 (stereo not drawn)	inactive	
Clc1nnc(Cl)c2ccccc12	inactive	
CCCCCCCCCCCCCOP(=O)(O)O	inactive	
C=CC(=O)OCCCCCCCCCC	inactive	
O=[N+]([O-])c1c(Cl)cc(Cl)cc1Cl	inactive	
COc1ccc(N)c([N+](=O)[O-])c1	inactive	
CCNc1nc(NC(C)(C)C)nc(OC)n1	inactive	
O=C(CO)[C@@H](O)[C@H](O)[C@H](O)CO	inactive	
CCCCCCCCN1CCCC1=O	inactive	
CN(C)C(=O)C1(N2CCCCC2)CCN(CC[C@@]2(c3ccc(Cl)c(Cl)c3)CN(C(=O)c3ccccc3)CCO2)CC1	22.7 µM (active)	
Nc1ccc(C(=O)OCC(O)CO)cc1 (stereo not drawn)	inactive	
CCOC(=O)CC#N	inactive	
CCCCC(CC)CN1C(=O)C2C3C=CC(C3)C2C1=O (stereo not drawn)	inactive	
COc1cc(C(=O)NS(=O)(=O)c2ccccc2C)ccc1Cc1cn(C)c2ccc(NC(=O)OC3CCCC3)cc12	inactive	
COc1cc2c(cc1OC)CN(C(=O)[C@H](C)N[C@@H](CCc1ccccc1)C(=O)O)[C@H](C(=O)O)C2	inactive	
CCCCCCCCCCCCCC=O		-1.13% [at 8.39 µM]
Cc1cc(C)n(CO)n1	inactive	
CCC1=C(C)CN(C(=O)NCCc2ccc(S(=O)(=O)NC(=O)NC3CCC(C)CC3)cc2)C1=O (stereo not drawn)	inactive	
O=C(Oc1ccccc1C(=O)O)c1ccccc1O	inactive	
COc1cc2nc(N3CCN(C(=O)c4ccco4)CC3)nc(N)c2cc1OC		-15.2% [at 19 µM]
CCC1(C)NC(=O)NC1=O (stereo not drawn)	inactive	
CCN1CC(CCN2CCOCC2)C(c2ccccc2)(c2ccccc2)C1=O (stereo not drawn)	inactive	
